# Only a selection was taken, and hits are over-represented in it overall.
# LmPK inh – LmPK (Leishmania mexicana) enzyme inhibition; Q27686; purified LmPK, Kinase-Glo ATP luminescence, 1 h; Potency, µM (top dose mostly 57.5 µM), without a hit: top-dose activity change, negative = inhibition, most hits filed as inhibitors; actives 0.37% (n = 290,000); active = well fitted curve in the direction sought with a large enough effect; inconclusive = small, poorly fitted or top-dose-only effect, or another doubt; inactive = no such curve, though single readings can be large; an effect the other way counts as inactive or inconclusive; note: potency is the fitted concentration of half-maximal effect; % is set by controls: 0 for no effect and ±100 for the full control effect
# Target sequence (Q27686 whole entry, looked up): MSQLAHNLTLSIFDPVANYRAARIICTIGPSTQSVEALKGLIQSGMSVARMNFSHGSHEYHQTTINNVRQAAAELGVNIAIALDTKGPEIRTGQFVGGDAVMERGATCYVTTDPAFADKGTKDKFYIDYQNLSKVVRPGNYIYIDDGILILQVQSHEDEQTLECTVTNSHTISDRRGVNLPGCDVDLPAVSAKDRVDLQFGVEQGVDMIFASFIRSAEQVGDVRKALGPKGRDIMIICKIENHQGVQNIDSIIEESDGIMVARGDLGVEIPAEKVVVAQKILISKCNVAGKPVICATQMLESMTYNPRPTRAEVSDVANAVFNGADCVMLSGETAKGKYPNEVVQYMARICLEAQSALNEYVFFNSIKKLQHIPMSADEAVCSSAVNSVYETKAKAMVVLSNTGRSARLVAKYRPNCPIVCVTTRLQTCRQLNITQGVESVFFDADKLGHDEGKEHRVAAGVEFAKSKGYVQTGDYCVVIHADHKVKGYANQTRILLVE
#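 0.1 nM LmPK, 0.5 mM PEP, 0.1 mM ADP; 50 mM imidazole pH 7.2, 7 mM MgCl2, 50 mM KCl; 1 h RT. Kinase-Glo luminescence readout, normalized to no-enzyme (full inhibition) and uninhibited wells.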
# Tb PYK inh – blocks Trypanosoma brucei pyruvate kinase; Q57TT1; TbPYK enzyme, Kinase-Glo Plus ATP luminescence, 45 min; Potency, µM (top dose mostly 76.8 µM), inactives show at the highest dose activity, negative = inhibition, usual class: inhibitors; actives 0.12% (n = 410,000); active = well fitted curve in the direction sought with a large enough effect; inconclusive = small, poorly fitted or top-dose-only effect, or another doubt; inactive = no such curve, though single readings can be large; an effect the other way counts as inactive or inconclusive; note: potency is the fitted concentration of half-maximal effect; % is set by controls: 0 for no effect and ±100 for the full control effect; nearly all actives have a fitted effect of over 50% in size
#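 TbPYK + substrate in 50 mM TEA pH 7.2, 100 mM KCl, 10 mM MgCl2, 0.05% BSA, 0.01% Tween-20; cpd pinned; ADP 130 uM final; 45 min RT; Kinase-Glo Plus 10 min; luminescence endpoint.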
# Shiga toxin inh – blocks Shiga toxin action in Vero cells | inhibition, % at 38.7 µM | Vero cells, Shiga toxin protein synthesis inhibition reporter | actives 9.2% (n = 290,000); in the data active = inhibition mostly above about 28%, no sharp cut-off; inactive = mostly below about 43%; note: 0% is about no effect
# SARS PLP yeast – SARS-CoV PLP inhibition in yeast. actives 0.19% (n = 330,000). Potency, µM (series often up to 32.9 µM), for the others: at the highest dose activity, positive = growth rescue, actives largely listed as activators. AID 485353. S. cerevisiae expressing SARS-CoV PLpro, growth rescue; note: potency is the fitted concentration of half-maximal effect; 0% is about no effect; nearly all actives have a fitted effect of over 55% in size
# NS1 function inh – blocks influenza NS1 protein function. Potency, µM (series often up to 46.1 µM), without a hit: at the top dose activity, positive = more growth. actives 0.4% (n = 270,000); note: potency is the fitted concentration of half-maximal effect; actives are rising curves; nearly all actives have a fitted effect of over 50% in size
#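 Compounds were scored for reversing the slow growth caused by influenza A NS1 in S. cerevisiae, measured by optical density at 600 nm. Assay medium contained 2% galactose at pH 6.0; NS1-free yeast of the same strain were the positive control.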
# CHX counter – counter-screen hit for Shiga toxin inhibitors, cycloheximide | actives 12% (n = 300,000) | cell reporter, cycloheximide protein synthesis inhibition counterscreen | AID 2314 | max response, %; in the data active = max response mostly above about 13%, no sharp cut-off; inactive = mostly below about 14%; note: read at 38.3 µM for the half of the compounds with a filed dose; 0% is about no effect
# LmPK confirm – Inhibits Leishmania mexicana pyruvate kinase, confirmation | AID 2559 | shares compounds with LmPK inh | actives 40% (n = 150) | Potency, µM (titrated, usually from 57.5 µM), inactives show at the highest dose activity change, negative = inhibition, most hits filed as inhibitors | purified LmPK, Kinase-Glo ATP luminescence, 1 h;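 active = compounds giving a full or partial concentration-response curve, as inhibitors or activators; inconclusive = weak, top-dose-only or unclear curve responses; inactive = no response at any tested dose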
# An asterisk follows results filed as active; ? = inconclusive; nt = no result shown. Unless noted, calls come from the whole dose curve.
SMILES,LmPK inh,Tb PYK inh,Shiga toxin inh,SARS PLP yeast,NS1 function inh,CHX counter,LmPK confirm
CCOc1ccc(OCC(=O)Nc2nccs2)cc1,10µM*,22µM*,-2,-4%,-9%,13,13µM*
Cc1cccc(C(=O)OCC(=O)c2ccc3c(c2)OCO3)c1O,-6%,-1%,78*,-7%,-3%,71*,nt
Oc1ccc(C23CC4CC(CC(C4)C2)C3)cc1O,0.28µM*,?,4,-8%,-63%,4,-13%
Cc1ccc(C)c(Cn2c(-c3cccs3)nc3ccccc32)c1,nt,1%,nt,nt,nt,nt,nt
CCOc1ccccc1NC(C)C(=O)NC(=O)NC1CCCCC1 (stereo unspecified),nt,-1%,nt,-7%,nt,nt,nt
Cc1ccnc(NC(=O)c2ccc3c(c2)OCO3)c1,14µM*,?,66*,-3%,0%,25*,16µM*
Cc1ccc(C(=O)N/N=C/c2c[nH]c3ccccc23)o1,5%,-1%,74*,1%,-11%,23*,nt
COc1ccc2c(c1)CCc1sc(NC(=O)c3ccc(Br)cc3)nc1-2,nt,2%,nt,nt,nt,nt,nt
Cc1ccccc1N=CC1=C(O)c2ccccc2C1=O,4µM*,?,42,-3%,-2%,35*,15µM*
O=C(COCc1cc(-c2cccs2)on1)N1CCN(c2ccc(F)cc2)CC1,nt,1%,nt,nt,nt,nt,nt
COc1cccc(-c2cn3c(n2)sc2cc(C(=O)NCc4cccs4)ccc23)c1,nt,0%,nt,nt,nt,nt,nt
O=S(=O)(c1ccc2c(c1)OCCO2)N1CCN(S(=O)(=O)c2ccccc2F)CC1,nt,nt,-4,nt,nt,1,nt
CCOc1ccc(S(=O)(=O)N(CC(=O)Nc2ccc(OC)c(Cl)c2)c2ccccc2)cc1,nt,-1%,nt,nt,nt,nt,nt
CN(C)c1ccc(N=Nc2nc3ccccc3n2C)cc1,4µM*,14µM*,-13,-14%,-34%,-9,3.7µM*
CNC(=O)NC(=O)COc1ccc2oc3c(c2c1)CCCC3,0%,4%,58*,-8%,-42%,22*,nt
COc1ccc(C(=O)c2ccccc2O)c(O)c1,nt,-11%,nt,nt,nt,nt,nt
COc1ccc(-c2nc3scc(CCNS(=O)(=O)c4ccc(F)c(C(F)(F)F)c4)n3n2)cc1OC,nt,9%,nt,nt,nt,nt,nt
CCCSc1nc(SCC(=O)NCc2ccccc2)c2c3c(sc2n1)COC(C)(C)C3,9%,-14%,-2,4%,1%,-5,nt
CNC(=S)N/N=C(\C)c1ccc(C(C)(C)C)cc1,1%,4%,30*,19%,-3%,24*,nt
CCOC(=O)CNS(=O)(=O)c1cc(-c2nn(C)c(=O)c3ccccc23)ccc1C,2%,-10%,-9,1%,?,-2,7%
CCOc1ccc(-c2cc(C(=O)N3CCN(c4cccc(C(F)(F)F)c4)CC3)c3ccccc3n2)cc1,nt,7%,nt,nt,nt,nt,nt
COC(=O)c1sc(NC(=O)c2ccoc2C)nc1C,7.1µM*,-1%,16*,-27%,2%,26*,16µM*
O=C(NCC(c1cccnc1)N1CCN(c2ccccc2F)CC1)C(=O)Nc1ccc(F)cc1F (stereo unspecified),nt,-3%,nt,nt,nt,nt,nt
CCCC(=O)c1ccc(N2CCN(C(=O)OCC)CC2)c(F)c1,-1%,5%,54,3%,-22%,23,nt
c1ccc(-c2nc(-c3ccccn3)no2)cc1,3.5µM*,?,-15,-58%,-6%,-5,15µM*
SMILES,LmPK inh,Tb PYK inh,Shiga toxin inh,SARS PLP yeast,NS1 function inh,CHX counter,LmPK confirm
CN(C)C(=O)COc1ncnc2sc(-c3ccccc3)cc12,1%,1%,72*,-4%,-3%,28*,nt
CC1(C(=O)NCC2CC2)C=CC2(CCCCC2)N1C(=O)c1ccccc1 (stereo unspecified),0%,3%,49*,-3%,-1%,66*,nt
CCN(c1cccc(C)c1)C(CNS(=O)(=O)c1ccccc1)c1ccccc1 (stereo unspecified),nt,1%,nt,nt,nt,nt,nt
Cc1ccc(S(=O)(=O)Oc2ccccc2/C=N/O)cc1,4%,4%,3,-1%,-5%,-1,nt
O=C(c1ccccc1)c1cc2ccc(O)cc2oc1=O,3.5µM*,?,36,-19%,-2%,21*,7.3µM*
COCC(C)n1c(C)cc(C(=O)COC(=O)CCc2nc3ccccc3c(=O)[nH]2)c1C (stereo unspecified),1%,4%,-5,3%,nt,0,nt
C/C(=N\Nc1nc(N2CCOCC2)nc(N2CCOCC2)n1)c1cccc([N+](=O)[O-])c1,-4%,-1%,-2,-1%,nt,-2,nt
O=C(OCC(=O)c1ccco1)c1ccc2ncsc2c1,-2%,-29%,58,-4%,-11%,29*,nt
CCCCCCCN(CC)CCCC(O)c1ccc(NS(C)(=O)=O)cc1 (stereo unspecified),nt,1%,nt,nt,nt,nt,nt
NNc1ccc(Cl)c(C(=O)O)c1,12%,-15%,96*,1%,7%,36*,nt
O=C(O)c1ccccc1-c1cn2cc(Cl)ccc2n1,4%,-8%,11,-7%,nt,1,nt
Cc1cc(C)c(/C=C/c2onc(C)c2S(=O)(=O)N2CCC(C(=O)N3CCN(c4ccc(Cl)cc4)CC3)CC2)c(C)c1,nt,3%,nt,nt,nt,nt,nt
COc1ccc2nc(N3CCCC3)[nH]c2c1,-7%,-11%,29,1%,0%,19*,nt
O=C(Nc1ccc(N2CCOCC2)cc1)c1cn2ccccc2n1,2.8µM*,?,56*,-5%,16%,47*,16µM*
O=C(c1cccnc1)n1nc(NCc2ccccc2)nc1NCc1ccccc1,2%,-2%,15,-1%,-42%,-2,nt
COc1ccc(Cl)cc1NC(=O)C(OC)c1ccccc1 (stereo unspecified),2%,-3%,9,-3%,-11%,4,nt
COc1cccc(NC(=O)CSc2nc3ccccc3cc2Cc2ccccc2)c1,1%,-5%,-4,1%,12%,8,3%
Nc1ccc2nc(-c3ccccc3)sc2c1,8.9µM*,?,25,nt,-10%,9,16µM*
Cc1nn(-c2nc3ccccc3[nH]2)c(=O)c2ccccc12,7.1µM*,?,-21,-5%,nt,-7,nt
CC(C)(C)C(=O)N1CCN(c2ccc(Cl)cc2[N+](=O)[O-])CC1,-3%,-4%,33*,-47%,-42%,25*,nt
Cn1c(N=Nc2ccccc2)nc2ccccc21,2.2µM*,14µM*,14,-60%,-47%,40,7.3µM*
COC(=O)c1ccccc1NC(=O)COc1ccc2c(c1)OCO2,0%,-3%,12,-1%,-6%,6,nt
COc1ccc(NC(=O)Cn2c(=O)n(Cc3ccco3)c(=O)c3cc(OC)c(OC)cc32)cc1,nt,-9%,nt,nt,nt,nt,nt
O=C(O)C1=C[C@H](C2CC2)C[C@H](OCc2ccc(CO)cc2)O1,nt,0%,nt,nt,nt,nt,nt
